PubChem BioAssay (EPA / NIEHS)
Results filed as inconclusive are left out. The source made the active and inactive calls. How the source made its calls: active means hit-call score of the fitted dose curve at least 0.9, where 1 is the maximum; inconclusive means response in the unintended direction; inactive means score below 0.9.

Legend:
[1] = biological target: Cellular tumor antigen p53 (Homo sapiens) (UniProt P04637); assay: TOX21_p53_BLA_p2_ratio: Tox21 HCT-116 p53 Agonism Beta-lactamase Assay, Ratio, Phase 2 (AID 2283592)
Outline: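 HCT116 p53-bla; 4000 cells/well; 5 h pre-incubation; cpd in DMSO, 217-fold dilution; 16 h 37C/5% CO2; CCF4-AM 2 h RT; Ex 405, Em 460/530 ratio; DMSO = baseline; positive fitting direction.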

[2] = TOX21_p53_BLA_p3_viability: Viability Assessment in the Tox21 HCT-116 p53 Agonism Beta-lactamase Assay, Phase 3 (AID 2283593);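 further: cells exposed to compound for 16 h before reading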
Outline: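 Cellular ATP was quantified by CellTiter-Glo luminescence, read after 30 min at room temperature. Beforehand, HCT116 cells (4000/well) received compound 5 h post-seeding, 217-fold diluted from DMSO, then incubated 16 h at 37C.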

[3] = biological target: Cellular tumor antigen p53 (Homo sapiens) (UniProt P04637); assay: TOX21_p53_BLA_p3_ratio: Tox21 HCT-116 p53 Agonism Beta-lactamase Assay, Ratio, Phase 3 (AID 2283596)
Outline: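 HCT116 p53-bla cells (4000/well) given compound in DMSO (217-fold dilution) after 5 h, incubated 16 h at 37C. CCF4-AM substrate 2 h at room temperature; 460/530 nm emission ratio, gain fitted against DMSO.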

[4] = TOX21_p53_BLA_p4_viability: Viability Assessment in the Tox21 HCT-116 p53 Agonism Beta-lactamase Assay, Phase 4 (AID 2283597);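 further: hits lower the luminescence signal meaning cytotoxicity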
Outline: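 Cells plated, 5 h pre-incubation; DMSO compounds pinned (217-fold dilution); 16 h, 37C/5% CO2; CCF4-AM 2 h RT; CellTiter-Glo 30 min RT; luminescence read.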

[5] = biological target: Cellular tumor antigen p53 (Homo sapiens) (UniProt P04637); assay: TOX21_p53_BLA_p5_ratio: Tox21 HCT-116 p53 Agonism Beta-lactamase Assay, Ratio, Phase 5 (AID 2283599)
Outline: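 Beta-lactamase reporter ratio (blue 460 nm over green 530 nm, 405 nm excitation) after 2 h CCF4-AM loading, in HCT-116 cells exposed 16 h at 37 C to compounds pinned at 217-fold dilution. Increases relative to DMSO baseline scored.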

[6] = TOX21_p53_BLA_p5_viability: Viability Assessment in the Tox21 HCT-116 p53 Agonism Beta-lactamase Assay, Phase 5 (AID 2283600)
Outline: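 4000 cells/well; 5 h pre-incubation; DMSO compounds pin-transferred, 217-fold dilution; 16 h, 37C/5% CO2; CCF4-AM 2 h RT; CellTiter-Glo 30 min RT; luminescence.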

[7] = biological target: Cellular tumor antigen p53 (Homo sapiens) (UniProt P04637); assay: TOX21_p53_BLA_p4_ratio: Tox21 HCT-116 p53 Agonism Beta-lactamase Assay, Ratio, Phase 4 (AID 2283601)
Outline: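 Signal is the blue/green (460nm/530nm) ratio of cleaved versus uncleaved CCF4-AM substrate, read after 2 h substrate loading. Cells were HCT116 carrying the p53-responsive beta-lactamase reporter, dosed 16 h at 37C, 5% CO2; CellTiter-Glo measured in parallel.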

Measured: AC50

Cellular tumor antigen p53 (Homo sapiens), sequence (P04637 whole entry, looked up): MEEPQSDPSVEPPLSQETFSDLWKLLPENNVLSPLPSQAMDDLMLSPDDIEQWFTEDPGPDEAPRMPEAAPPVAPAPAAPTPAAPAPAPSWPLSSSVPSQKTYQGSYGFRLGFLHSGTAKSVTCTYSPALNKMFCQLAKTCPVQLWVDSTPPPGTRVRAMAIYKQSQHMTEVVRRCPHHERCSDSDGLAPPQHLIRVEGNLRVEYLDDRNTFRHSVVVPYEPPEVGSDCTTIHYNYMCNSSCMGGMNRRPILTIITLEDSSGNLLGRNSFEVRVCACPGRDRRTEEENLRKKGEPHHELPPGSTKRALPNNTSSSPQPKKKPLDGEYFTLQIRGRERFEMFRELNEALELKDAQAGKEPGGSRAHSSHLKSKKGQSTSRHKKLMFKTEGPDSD

COCC(O)CO (configuration not stated)
inactive: all assays above

CN[C@@H]1[C@@H](O[C@H]2O[C@H](CO)[C@@H](N)[C@H](O)[C@H]2O)O[C@H]2C[C@@H](N)[C@@H](O[C@H]3[C@H](O)[C@@H](O)[C@H](N)C[C@@H]3N)O[C@@H]2[C@@H]1O
inactive: all assays above

C[N+](C)(CCOc1ccccc1)Cc1cccs1
inactive: all assays above

Nc1ncnc2c1ncn2[C@@H]1O[C@H](COP(=O)(O)OP(=O)(O)OP(=O)(O)O)[C@@H](O)[C@H]1O
inactive: all assays above

COc1ncnc(NS(=O)(=O)c2ccc(N)cc2)c1OC
inactive: all assays above

COc1ccc(-c2noc(CC(=O)O)c2-c2ccc(OC)cc2)cc1
inactive: all assays above

CCCC(=O)N1CCCN(c2nc(N)c3cc(OC)c(OC)cc3n2)CC1
inactive: all assays above

CC(C)(C)C(=O)OCOC(=O)[C@@H]1N2C(=O)[C@@H](N=CN3CCCCCC3)[C@H]2SC1(C)C
inactive: all assays above

CCOC(=O)CS
inactive: all assays above

CCN(CC)CCNc1ccc(CO)c2sc3ccccc3c(=O)c12
active: [1] 16.2 µM | [3] 23.2 µM | [4] 33.2 µM | [5] 20.5 µM | [7] 14.3 µM
inactive: [2] | [6]

O=S(=O)(O)c1cc(I)c(O)c2ncccc12
inactive: all assays above

CC1(CN2CCC(n3c(=O)[nH]c4ccccc43)CC2)OCc2ccccc2-n2cccc21 (configuration not stated)
active: [4] 33.3 µM
inactive: all other assays above

C=C1/C(=C\C=C2/CCC[C@]3(C)[C@@H]([C@H](C)OCCC(C)(C)O)CC[C@@H]23)C[C@@H](O)C[C@@H]1O
active: [1] 12.7 µM | [3] 14.3 µM | [5] 13.5 µM | [7] 9.97 µM
inactive: [2] | [4] | [6]

Oc1ccc(Cc2ccccc2)cc1
active: [1] 66.5 µM
inactive: all other assays above

CCN(CC)CCSC(=O)C(c1ccccc1)c1ccccc1
inactive: all assays above

CCCN1CCCC[C@H]1C(=O)Nc1c(C)cccc1C
inactive: all assays above

CCC(CC)(CC(=O)Nc1cccc(/C=C/c2nc(C3CCC3)cs2)c1)C(=O)O
inactive: all assays above

C[C@H](O)[C@H](O)[C@H]1CNc2nc(N)[nH]c(=O)c2N1
inactive: all assays above

Cc1cc(S(=O)(=O)O)c(N)cc1Cl
inactive: all assays above

C[C@@H]1O[C@@H]1P(=O)(O)O
inactive: all assays above

O=C(NN=Cc1ccc([N+](=O)[O-])o1)c1ccc(O)cc1
active: [1] 10.2 µM | [3] 16.2 µM | [5] 15.5 µM
inactive: all other assays above

c1ccc2sc(SN3CCOCC3)nc2c1
inactive: all assays above

O=S1(=O)c2cccc3cccc(c23)N1CCCN1CCN(c2ccc(F)cc2)CC1
active: [4] 41.2 µM
inactive: all other assays above

NCCCNCCSP(=O)(O)O
inactive: all assays above

Cc1c(C)c2c(c(C)c1O)CC[C@@](C)(CCC[C@H](C)CCC[C@H](C)CCCC(C)C)O2
inactive: all assays above

O=[N+]([O-])c1cccc(S(=O)(=O)O)c1
inactive: all assays above
